# The whole screen tested about 190,000 compounds, of which about 1,900 (1%) were called active.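 Rule for the calls: active = percentage of spot-positive cells more than 3 SD above its plate mean, without a fluorescence outlier flag or 80% toxicity; inconclusive = no clear call, values can overlap the other calls; inactive = the rest.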 Shown is part of a subset that was picked to be rich in actives.
# Assay: autophagy modulators in MEF cells, primary screen, imaging, high-content, MEF GFP-LC3 (AID 463193);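 for % cells with GFP-LC3 spots: spot-positive cell cutoff set from DMSO-treated cells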;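 for toxicity: cell loss after 18 h compound exposure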
# Details: MEF GFP-LC3 puncta imaging, at 10 µM; % cells with GFP-LC3 spots: stronger effect = higher value; toxicity: measured here: cell loss, nuclei count
Structure (SMILES),% cells with GFP-LC3 spots,toxicity [%]
Clc1ccc(CN2CCN(/N=C/c3cccnc3)CC2)cc1,0.128% (inactive),-10.7
O=c1[nH]c(=S)[nH]c2[nH]c(=S)[nH]c12,16.3% (inactive),14.2
CC(C)(C)CC(C)(C)NCC(O)COCCOc1ccc(Br)cc1 (configuration not stated),10.9% (inactive),5.37
CN(C)S(=O)(=O)N1CCN(c2ccc([N+](=O)[O-])cc2)CC1,20% (active),4.08
COC(=O)c1ccc(C(=O)OC)c(NC(=S)N2CCN(c3cc(Cl)ccc3C)CC2)c1,12.5% (inactive),21.9
O=C(O)CC(Cc1ccccc1)C(=O)Nc1ccc([N+](=O)[O-])cc1 (configuration not stated),1.42% (inactive),-2.46
C=CCOc1c(Br)cc(/C=N\n2nnnc2N)cc1OC,6.77% (inactive),29
CC(=O)N/C(=C/c1ccc(Cl)cc1)C(=O)NCCc1c[nH]c2ccccc12,1.94% (inactive),-16.7
CCCc1[nH]nc2c1C(c1ccc(Br)s1)C(C#N)=C(N)O2 (configuration not stated),13.3% (active),8.15
CN(C)CCNC(=O)Cc1ccc([N+](=O)[O-])cc1,4.19% (inactive),2.43
Cc1cccc(COc2ccccc2/C=N/Nc2ccc([N+](=O)[O-])cc2)c1,1.93% (inactive),8.3
CSc1ccc(/C=N\NC(=O)CC(=O)NC(C)C)cc1,3.73% (inactive),6.35
CCN1CCN(CCNC(=O)c2ccc(/C=C3/Sc4ccccc4N(Cc4cccc(C)c4)C3=O)cc2)CC1,34.4% (inactive),30.3
O=C(O)CS/C(=C\c1ccc(F)cc1)c1nc2ccccc2s1,5.4% (inactive),-6.27
O=C(Cc1c(F)cccc1Cl)Nc1ccc(-n2cnnn2)cc1,1.73% (inactive),5.48
Cc1ncoc1C(=O)NCCC(c1ccccc1)c1ccccc1,18% (inactive),11.5
Cc1ccc(S(=O)(=O)C(C#N)c2nc3ccccc3nc2N2CCCC2)cc1C (configuration not stated),8.97% (inactive),-8.37
COc1ccc(OC)c(N=Cc2c(O)[nH]c3ccccc23)c1,30.3% (active),10.8
CC(=O)C1(C)N(O)C(C)(C)C(c2cccs2)=[N+]1[O-] (configuration not stated),3.17% (inactive),-3.76
COc1cccc2cc(S(=O)(=O)c3ccc(C)cc3)/c(=N/NS(=O)(=O)c3ccc(C)cc3)oc12,5.62% (inactive),3.69
CC/C(=N/Nc1ccccc1)c1cnnc(SC)n1,1.72% (inactive),-12.6

Structure (SMILES),% cells with GFP-LC3 spots,toxicity [%]
O=C(O)CCn1c(SCc2cc(=O)n3ccccc3n2)nc2ccsc2c1=O,0.605% (inactive),8.22
CC(=O)NC1=NN(C(C)=O)C(C)(CCS(=O)(=O)c2ccc(Cl)c(Cl)c2)S1 (configuration not stated),9.23% (inactive),11.3
Cc1ccccc1CN1C[C@@H]2C[C@@H](c3ccc4nsnc4c3)N3CCC[C@@]23C1=O,34.4% (active),24.5
Cc1cc(C(=O)N/N=C/c2cc([N+](=O)[O-])cc(C)c2O)n[nH]1,6.01% (inactive),8.83
COc1ccc(-c2nc(N)sc2C2(O)C(=O)Nc3c(Br)cc(F)cc32)cc1OC (configuration not stated),1.66% (inactive),-1.9
CCn1c(O)c(N=NC(=O)c2cccc(S(=O)(=O)N3CCCCC3)c2)c2ccccc21,17.3% (inactive),3.19
O=C(CCn1c(SCC(=O)c2ccccc2)nc2ccccc2c1=O)NCc1ccc(F)cc1,5.36% (inactive),4.33
COc1ccc(CCn2nnnc2C(c2ccccc2)N2CCN(C)CC2)cc1OC (configuration not stated),22.3% (inactive),-9.31
CC(=O)N/N=C(\C)c1ccc(Br)cc1Br,20.7% (inactive),2.43
Cc1ccc(-n2c(C)cc(/C=N/Nc3ccc([N+](=O)[O-])cn3)c2C)c(C)c1,52% (active),-31.7
COc1ccc(CC(=O)N2N=C(C)CC2(O)C(F)(F)F)cc1 (configuration not stated),1.78% (inactive),0.121
C=C1c2cc(CC)ccc2NC(=O)N1c1ccc(C)cc1,1.08% (inactive),-2.35
CCn1c(-c2cc(OC)ccc2OC)csc1=Nc1c(C)n(C)n(-c2ccccc2)c1=O,12.4% (active),-0.744
O=C(CN1C(=O)NC2(CCCC2)C1=O)NCC1CCCO1 (configuration not stated),11.1% (inactive),7.52
CCOC(=O)/C(C#N)=C/c1ccc(N2CCN(Cc3ccccc3)CC2)cc1,10.3% (inactive),10.6
CC(Nc1nc(N2CCCC2)nc2ccccc12)c1ccccc1 (configuration not stated),13.8% (active),-2.79
CCc1ccc(Oc2coc3cc(OC(=O)c4cc5ccccc5oc4=O)ccc3c2=O)cc1,1.87% (inactive),-5.27
CC1CCN(C2=NC(=O)/C(=C/c3cn[nH]c3-c3ccccc3)S2)CC1,4.99% (inactive),5.05
CCN1C(=O)/C(=C\N2CCN(c3cccc(Cl)c3)CC2)SC1=S,4.39% (active),13.1
CSc1ncnc2sc(C)c(C)c12,10.2% (inactive),24.5

# Source: PubChem BioAssay AID463193 (University of Pittsburgh Molecular Library Screening Center, 2010)
